The values below come from PubChem BioAssay (EPA / NIEHS).

Activity calls are given as the source filed them. The calls were made as follows: active = hit-call score of the fitted dose curve at least 0.9, where 1 is the maximum; inactive = score below 0.9.

Read-out in the test: Lipase C (LIPC), LIPC (gene 3990)
Nature of the test: LTEA_HepaRG_LIPC: Life Technologies and Expression Analysis (LTEA) Assay for Lipase C (LIPC) using HepaRG (AID 2283514). The following applies: mRNA level, 48 h; actives raise or lower the signal. As to the method:
LTEA_HepaRG is a cell based, multiplexed-readout assay that uses HepaRG, a human liver cell line, with measurements taken at 48 hours after chemical dosing on a 96-well plate.LTEA_HepaRG_LIPC is one of 102 assay component(s) measured in the LTEA HepaRG cell culture assay. It is a marker of Steatosis.Data from the assay component LTEA_HepaRG_LIPC was analyzed into 1 endpoint. This assay endpoint, LTEA_HepaRG_LIPC, was analyzed with bidirectional fitting relative to DMSO as the negative control and baseline of activity. Using a type of inducible reporter, measures of mRNA induction for gain or loss-of-signal activity can be used to understand regulation of transcription factor activity. To generalize the intended target to other relatable targets, this assay endpoint is annotated to the esterase intended target family, where the subfamily is lipase.
A total of 1060 chemcials from the ToxCast library were tested in eight-point concentration-response experiments. Cell culture and cytotoxicity assays were conducted at Thermo Fisher Scientific's Custom Services facility (Madison, WI). A single lot of human HepaRG cells (Thermo Fisher Scientific, Frederick, MD) was used for the cell culture experiments. 96-well format collagen type I coated plates of human HepaRG cells were prepared using established methods. Briefly, cryopreserved HepaRG cells were thawed, plated at a density of approximately 100,000 cells/well in HepaRG Thaw, Plate, and General Purpose media (HPRG770, Thermo Fisher Scientific), and incubated for 48 hours. 0.5% DMSO was selected as vehicle control to balance the requisite need of DMSO in HepaRG cultures to maintain differentiation (for example, baseline metabolism, proportions of hepatocytes vs. cholangiocytes), while enabling further hepatic receptor pathway activation (for example, PXR and CAR) in response to chemical exposure. 48 hours after plating, the culture medium was replaced with HepaRG Serum-Free Incudtion Media. Cells were exposed to each test chemical in duplicate and maintained in CO2 incubators for another 48 hours. Chemical plates were thawed to room temperature and 200x concentrations of treatment groups were prepared. 8-point conentration-reponse curves were made with the highest exposure at 100 uM, followed by half-log dilutions, all in 0.5% DMSO. Each test plate contained variouse controls, induction positive controls (1mM phenobarbital), cytotoxicity positive controls ([…] aflatoxin B1), vehicle controls (0.5% DMSO), and total lysis controls (0.5% DMSO). Cell morphology images were taken using an Essen IncuCyte FLR automated microscope, with six 96-well plates imaged in about 24 minutes. Images were captured and exported and JPEG files. Spent culture media was transfered to black-well plates for the LDH assay, and remaining media was sorted at -80 C for later use. Cells were treated with RLT buffer and frozen until shipped for gene expression analysis. Total RNA was isolated from the cell suspension in 75 uL of Buffer RLT (Qiagen, Germantown, MD 20874) by Quintiles/Expression Analysis (Durham, NC) using a custom isolation procedure. Total RNA from each plate well was transferred to a preamplification plate. Fluidigm's 96.96 Dynamic ArrayTM (Fluidigm, Amsterdam, the Netherlands) technology was used for gene expression analyses by quantitative reverse transcription polymerase chain reaction (qRT-PCR, performed by Quintiles/Expression Analysis, Durham, NC)89. Standard TaqManTM Assays (Applied Biosystems/ThermoFisher Scientific, Foster City, CA) were used to assess the expression of 93 genes selected based on their selectivity and sensitivity to important hepatic receptors known to be modulated by environmental chemicals; importance in human hepatocyte functionality; and hepatotoxicity. […]
With `CSc1nc(NC(C)C)nc(NC(C)C)n1`, the compound was called inactive.
In the case of `CCCOCC(=Nc1ccc(Cl)cc1C(F)(F)F)n1ccnc1`, the AC50 is 15.8 µM (active).
Same read-out and setting: under `CCCCSP(=O)(SCCCC)SCCCC` stands 83.6 µM (active).
On to `FC(F)C(F)(F)OCC(Cn1cncn1)c1ccc(Cl)cc1Cl` (stereo not given), for which the concentration at half-maximal activity (AC50) was 49.8 µM (active).
Turning to `COP(=O)(OC)C(O)C(Cl)(Cl)Cl` (stereo not given), the outcome was inactive.
`CCOP(=O)(NC(C)C)Oc1ccc(SC)c(C)c1` (stereo not given): the compound was called inactive.
Same read-out and setting: the value for `CCc1cnc(C2=NC(C)(C(C)C)C(=O)N2)c(C(=O)O)c1` (stereo not given) was “inactive”.
As to `Nc1c(Cl)cc([N+](=O)[O-])cc1Cl`, the AC50 was 75.3 µM (active).
`CCc1cccc(C)c1N(C(=O)CCl)C(C)COC` (stereo not given): the compound was called inactive.
`CC(C)[C@H](C(=O)O[C@H](C#N)c1cccc(Oc2ccccc2)c1)c1ccc(Cl)cc1`: the result was inactive.
For the compound `CSC1=N[C@@](C)(c2ccccc2)C(=O)N1Nc1ccccc1`, the AC50 is 31.4 µM (active).
Consider `CN(C)NC(=O)CCC(=O)O`, for which the compound was classed as inactive.
`N#CSCSC#N`: the AC50 is 93.7 µM (active).
For `CCOP(=S)(OCC)Oc1ccc2c(C)c(Cl)c(=O)oc2c1`, the AC50 is 74.7 µM (active).
For `CC1(C(=O)Nc2ccc(O)c(Cl)c2Cl)CCCCC1`, the compound was called inactive.
Same read-out and setting: under `CCOC(=O)COc1cc(-c2nn(C)c(OC(F)F)c2Cl)c(F)cc1Cl` stands “inactive”.
Same read-out and setting: under `CCOP(=S)(OCC)Oc1ccc([N+](=O)[O-])cc1` stands “inactive”; under `COP(=O)(OC)OC(Br)C(Cl)(Cl)Br` (stereo not given), “inactive”.
On the same count and under the same terms, the value for `CC1=NNC(=O)N(/N=C/c2cccnc2)C1` was “inactive”.
Turning to `COc1ccc(C(=CC(=O)N2CCOCC2)c2ccc(Cl)cc2)cc1OC`, the compound was classed as inactive.
`C[N+]1(C)CCCCC1`: the call was inactive.
On to `O=[N+]([O-])c1cc(C(F)(F)F)c(Cl)c([N+](=O)[O-])c1Nc1ncc(C(F)(F)F)cc1Cl`, for which the AC50 was 24.4 µM (active).
For `C[Si](Cn1cncn1)(c1ccc(F)cc1)c1ccc(F)cc1`, the half-maximal activity concentration (AC50) is 26.7 µM (active).
With `COc1cc(OC)nc(Sc2cccc(Cl)c2C(=O)O)n1`, the outcome was inactive.
Same read-out and setting: the value for `C#CC(C)(C)NC(=O)c1cc(Cl)cc(Cl)c1` was “inactive”.
Consider `CCC(=O)Nc1ccc(Cl)c(Cl)c1`, for which the result was inactive.
Regarding `CCOP(=S)(Oc1cnc(C(C)(C)C)nc1)OC(C)C` (stereo not given), the AC50 is 18.8 µM (active).
Consider `CCOP(=S)(OCC)OC(Cl)C(Cl)(Cl)Cl` (stereo not given), for which the result was inactive.
Take `CCOP(=S)(OCC)Oc1cc(C)nc(C(C)C)n1`: the compound was classed as inactive.
On the same count and under the same terms, under `O=C(O)c1cc(Oc2ccc(C(F)(F)F)cc2Cl)ccc1[N+](=O)[O-]` stands “inactive”.
Same read-out and setting: under `CCCCOC(=O)c1ccccc1C(=O)O` stands “inactive”; under `CC[C@H](C)[C@H]1O[C@]2(C=C[C@@H]1C)C[C@@H]1C[C@@H](C/C=C(\C)[C@@H](O[C@H]3C[C@H](OC)[C@@H](O[C@H]4C[C@H](OC)[C@@H](NC)[C@H](C)O4)[C@H](C)O3)[C@@H](C)/C=C/C=C3\CO[C@@H]4[C@H](O)C(C)=C[C@@H](C(=O)O1)[C@]34O)O2`, “inactive”; under `O=c1ccc(=O)[nH][nH]1`, “inactive”.
Still for that read-out and setting: the value for `C#CCC1=C(C)C(OC(=O)C2C(C=C(C)C)C2(C)C)CC1=O` (stereo not given) was “inactive”; that for `CSc1nnc(C(C)(C)C)c(=O)n1N` was “inactive”.
For the compound `Nc1nc(N)nc(NC2CC2)n1`, the outcome was inactive.
On the same count and under the same terms, under `CC(C)=CC1C(C(=O)OCN2C(=O)C3=C(CCCC3)C2=O)C1(C)C` (stereo not given) stands “inactive”.
In the case of `C=C(C)[C@H]1Cc2c(ccc3c2O[C@@H]2COc4cc(OC)c(OC)cc4[C@@H]2C3=O)O1`, the AC50 was 12.7 µM (active).
As to `CCCOc1nn(C(=O)NS(=O)(=O)c2ccccc2C(=O)OC)c(=O)n1C`, the compound was called inactive.
`CC(=NC#N)N(C)Cc1ccc(Cl)nc1`: the outcome was inactive.

For orientation: AC50 means the concentration at which the activity in the assay is half-maximal.
